# Test results reported in PubChem BioAssay AID493087 (The Scripps Research Institute Molecular Screening Center, 2011).
# About 240 (0.071%) of roughly 340,000 compounds were called active. The entries come from a sample that favours actives as a whole. Values without a mark were called inactive.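 How the source made its calls: active means activation above the mean of all tested compounds plus 3 SD, set per screening campaign (cut at about 17% in these data); inactive means the rest.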
# Molecular target: Insulin-degrading enzyme (Homo sapiens) (UniProt P14735)
# Sequence (P14735 whole entry, looked up): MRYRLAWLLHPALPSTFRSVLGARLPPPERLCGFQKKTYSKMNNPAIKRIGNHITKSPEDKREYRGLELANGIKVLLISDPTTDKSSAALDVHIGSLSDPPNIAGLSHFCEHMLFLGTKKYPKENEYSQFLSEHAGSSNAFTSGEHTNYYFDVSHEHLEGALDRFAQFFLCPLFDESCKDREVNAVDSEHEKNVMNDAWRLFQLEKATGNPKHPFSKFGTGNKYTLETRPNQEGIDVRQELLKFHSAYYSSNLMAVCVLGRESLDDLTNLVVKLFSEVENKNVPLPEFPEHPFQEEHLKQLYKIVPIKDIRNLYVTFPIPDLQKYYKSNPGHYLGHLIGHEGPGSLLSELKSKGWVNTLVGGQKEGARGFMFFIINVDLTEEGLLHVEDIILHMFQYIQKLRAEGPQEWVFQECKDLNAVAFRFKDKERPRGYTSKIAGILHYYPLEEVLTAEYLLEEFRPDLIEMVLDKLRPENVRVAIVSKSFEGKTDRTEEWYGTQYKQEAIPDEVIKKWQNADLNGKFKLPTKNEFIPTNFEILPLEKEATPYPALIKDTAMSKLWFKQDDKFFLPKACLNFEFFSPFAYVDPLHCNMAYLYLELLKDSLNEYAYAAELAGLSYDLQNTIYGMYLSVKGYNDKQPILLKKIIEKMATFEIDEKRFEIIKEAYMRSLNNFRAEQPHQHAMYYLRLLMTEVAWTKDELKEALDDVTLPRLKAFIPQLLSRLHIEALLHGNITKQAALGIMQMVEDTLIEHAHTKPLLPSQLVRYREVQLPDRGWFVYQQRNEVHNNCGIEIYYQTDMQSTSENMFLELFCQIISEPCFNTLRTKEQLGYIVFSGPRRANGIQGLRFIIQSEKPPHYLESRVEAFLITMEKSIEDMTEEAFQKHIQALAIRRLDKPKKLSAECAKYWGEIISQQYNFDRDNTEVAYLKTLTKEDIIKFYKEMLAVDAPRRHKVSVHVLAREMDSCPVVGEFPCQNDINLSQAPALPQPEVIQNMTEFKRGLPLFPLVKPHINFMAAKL
# Test: human IDE activators in live cells, primary screen, fluorescence polarization, HEK cells, FAbeta-B substrate (AID 493087)
# Conditions: FAbeta-B cleavage, at 5.96 µM, hits give high values, 0% vehicle, 100% cell-free pure enzyme wells
row,Compound,activation
1,O=C(NCCc1ccc(F)cc1)c1ccc2nccnc2c1,-0.11%
2,COc1ccc(-c2oc3ncn(Cc4ccco4)c(=N)c3c2-c2ccc(OC)cc2)cc1,5.41%
3,CCN1CCN(C(=O)C2(NC(=O)Nc3cccc(F)c3)CCCCC2)CC1,4.93%
4,CN(CC(=O)NC1CCCCC1)S(=O)(=O)c1cccc2cccnc12,4.22%
5,Cc1cc(C)c(S(=O)(=O)Nc2c(C)n(C)n(-c3ccccc3)c2=O)cc1[N+](=O)[O-],0.96%
6,COC(=O)c1ccc(CNC(=O)Cn2cc(C)c(=O)[nH]c2=O)cc1,4.54%
7,CCOC(=O)/C=C/c1ccc(C(F)(F)F)cc1S(=O)(=O)NC(C)(C)C,-1.81%
8,CC1CC(C)CN(CCCNC(=O)c2csc3c2CCCCC3)C1 (stereo not drawn),0.64%
9,CCOc1ccc(CCNC(=O)COC(=O)C2CCN(S(=O)(=O)c3ccccc3)CC2)cc1OCC,2.21%
10,COc1ccccc1CC(NC(C)=O)C(=O)NC1CCN(C(=O)Nc2ccccc2Cl)CC1 (stereo not drawn),3.56%
11,C#CCOCCOCCOCCNc1nc(N2CCN(C(=O)CCCCCCCCCCNC(=O)[C@H]([C@@H](C)CC)n3cc(CCCCN=C(N)N)nn3)CC2)nc(N2CCN(C(=O)CCCCCCCCCCNC(=O)[C@H](CO)n3cc(CCCSC)nn3)CC2)n1,58% (active)
12,Cn1c(=O)n(C)c2cc(S(=O)(=O)Nc3ccc(F)cc3)ccc21,4.63%
13,CCOCCCNC(=O)c1c[nH]c2cc(C)ccc2c1=O,4.46%
14,CCOC(=O)N1CCN(Cc2nc3ccc([N+](=O)[O-])cc3c(=O)n2-c2cccc(OC)c2)CC1,1.47%
15,O=C(NCc1ccncc1)C(=O)NCC1OCCN1S(=O)(=O)c1ccc(Br)cc1 (stereo not drawn),1.15%
16,C=CCNC(=S)/N=c1/ccccn1Cc1ccccc1,4.17%
17,Cc1cccc(NC(=O)CSc2nnc(CCNC(=O)OC(C)(C)C)o2)c1C,-0.87%
18,O=C(N/C(=C\c1ccc(F)cc1)C(=O)N1CCCCCC1)c1ccccc1,5.73%
19,Brc1ccccc1C1Nc2cccc3cccc(c23)N1,8.61%
20,Cc1ccc(-c2nn(C(C)(C)C)c3ncnc(N)c23)cc1,2.32%
21,CCn1c(=O)c([N+](=O)[O-])c(NCc2ccc3c(c2)OCO3)c2ccccc21,23.5% (active)
22,CCOC(=O)C1(CCOc2ccccc2)CCN(Cc2cc(OC)cc(OC)c2)CC1,-1.76%

row,Compound,activation
1,CCC(=O)NNc1cc(=O)c2c(=O)n(C)c(=O)n(C)c2[nH]1,3.85%
2,COc1cccc2sc(N(CCCN(C)C)C(=O)CCS(=O)(=O)c3ccccc3)nc12,5.71%
3,COc1cc2ccccc2cc1C(=O)N(CCN(C)C)c1nc2c(F)cccc2s1,6.93%
4,Cc1noc(C)c1CSCC(=O)Nc1ccc(Br)cc1Cl,2.79%
5,CCC(C)(C)NC(=O)CN(C(=O)C(=O)Nc1ccc2c(c1)OCCO2)C(C)(C)CC,4.63%
6,O=C(CSc1ncnc2sccc12)NC1CCS(=O)(=O)C1 (stereo not drawn),6.28%
7,Cc1c(CN2CCC(CO)(CCOc3ccccc3)CC2)[nH]c2ccc(Cl)cc12,24.6% (active)
8,O=C(Nc1nn(Cc2ccccc2F)cc1Br)c1cccs1,2.02%
9,C=CCn1c(=O)c(C(=O)NCc2ccc3c(c2)OCO3)c(O)c2ccccc21,3.17%
10,Cc1ccc(S(=O)(=O)N2C[C@@H]3CCCC[C@@H]3[C@@H](C)[C@H]2c2cn(Cc3ccccc3)c3ccc(F)cc23)cc1,0.65%
11,OC(COc1ccccc1)CN1CCN(c2cccc(Cl)c2)CC1 (stereo not drawn),5.12%
12,NS(=O)(=O)c1ccc(NC2=CC(c3ccc(F)cc3)N(c3ccc(S(N)(=O)=O)cc3)C2=O)cc1 (stereo not drawn),1.07%
13,COc1ccc(S(=O)(=O)c2c[nH]c(=S)[nH]c2=O)cc1Cl,-1.33%
14,CCOc1ccc(S(=O)(=O)N2CCCCCC2)c2ccccc12,7.79%
15,COC(=O)c1c(C)cc(O)c(C)c1O,-0.29%
16,NC(=O)COC(=O)c1ccc2c(c1)C(=O)N(Cc1ccco1)C2=O,1.77%
17,Cc1ccsc1C(=O)NC1CCCCC1C (stereo not drawn),-2.46%
18,COc1ccc(C(=O)CN2C(=O)NC(C)(c3ccc(C)cc3)C2=O)cc1OC (stereo not drawn),-1.44%
19,C#CCOCCOCCOCCNc1nc(N2CCN(C(=O)Cn3cc(CCCCN)nn3)CC2)nc(N2CCN(C(=O)[C@H](CCCCN)n3cc(CCC(=O)O)nn3)CC2)n1,-2.39%
20,O=C1CC(c2ccccc2)C(=O)N2C(=O)CC(c3ccccc3)C(=O)N12 (stereo not drawn),3.82%
21,CCC(=O)Nc1cccc(C2=NOC3(C2)C[C@@H](C(N)=O)N(C(=O)c2cc([N+](=O)[O-])cc([N+](=O)[O-])c2C)C3)c1 (stereo partly drawn),5.78%
22,CC(C)(C)c1nnc2sc(SCC(O)=C(C#N)c3nc4ccccc4[nH]3)nn2c1=O,-2.57%

row,Compound,activation
1,Cc1cccc2c1cnn2C(=O)CCC(=O)NC1CCCCC1,0.37%
2,O=C(Nc1cc2c3c(c1)C1CCCC1CN3CC1CCCC21)c1ccc([N+](=O)[O-])cc1 (stereo not drawn),1.32%
3,CCOC(=O)C1(C(F)(F)F)N=C(N(C)C)OC(N(C)C)=N1,8.14%
4,CCOc1ccc(N2C(=O)/C(=C/c3ccc(C)o3)N(C)C2=S)cc1,2.68%
5,C#CCOCCOCCOCCNc1nc(N2CCN(C(=O)[C@H](CCCN=C(N)N)n3cc(C(N)[C@@H](C)CC)nn3)CC2)nc(N2CCN(C(=O)[C@H](CO)n3cc([C@@H](N)C(C)C)nn3)CC2)n1 (stereo partly drawn),-0.94%
6,CC(=O)c1cccc(-n2nnnc2SCC(=O)NNC(=O)C2CCCCC2)c1,6.48%
7,COC(=O)C1=CN(Cc2ccc(OC)cc2)C=C(C(=O)OC)C1c1ccc(O)c(OC)c1,5.83%
8,Cc1ccccc1OC/C(O)=C(\C#N)c1nc2ccccc2[nH]1,22.2% (active)
9,Cc1ccc(NC(=O)C(c2ccccc2)N2CCN(C(=O)c3ccco3)CC2)cc1 (stereo not drawn),0.44%
10,O=C(CN1CCN(c2cccc(Cl)c2)CC1)Nc1ccc(S(=O)(=O)N2CCOCC2)cc1,-1.02%
11,CC(=O)N1c2ccc(S(=O)(=O)N3CCCC(C(=O)Nc4cccc(F)c4)C3)cc2CC1C (stereo not drawn),5.74%
12,O=C1c2ccccc2C(=O)N1CCC(c1ccccc1)c1ccco1 (stereo not drawn),7.64%
13,CCN1CCN(C2CCCCC2NS(=O)(=O)c2ccc(Cl)cc2)CC1 (stereo not drawn),5.06%
14,CC(=O)c1ccc(N2CCN(CC(O)c3ccccc3)CC2)cc1 (stereo not drawn),3.22%
15,CSc1ccccc1OCc1cc(C(=O)N2C[C@H]3CC[C@H]2C3)no1,0.59%
16,COc1cccc(NC(=O)CC(c2ccc(OC(C)C)cc2)c2ccccc2OC)c1 (stereo not drawn),5.55%
17,COC1C(CO)OC(n2cnc3c(=S)nc(N)[nH]c32)C1O (stereo not drawn),-9.08%
18,CCOC(=O)C1(CC2CCCCO2)CCN(Cc2nc(-c3cccs3)oc2C)CC1 (stereo not drawn),-1.12%
19,Cc1noc(C)c1NC(=O)Nc1cccc2c1O[C@H](CN(C)S(=O)(=O)c1c(C)noc1C)[C@@H](C)CN([C@H](C)CO)C2=O,-2.65%
20,C#CCOCCOCCOCCNc1nc(N2CCN(C(=O)Cn3cc(CCO)nn3)CC2)nc(N2CCN(C(=O)[C@H](CCCCN)n3cc(CCCC)nn3)CC2)n1,2.74%
21,Cc1ccc(C(c2nnnn2CS(=O)(=O)c2ccc(C)cc2)N2CCC(C)CC2)cc1 (stereo not drawn),6.3%
22,COc1ccc(NS(=O)(=O)c2ccc(N3CCN(CCO)CC3)c([N+](=O)[O-])c2)cc1,4.53%

row,Compound,activation
1,CCCC(C)C(=O)OCC(=O)Nc1c(Br)cc(C)cc1Br (stereo not drawn),4.33%
2,Cc1cccc(NC(=O)c2cccc(C(=O)Nc3cccc(C)c3C)n2)c1C,-1.85%
3,Cc1ccc(NC2CCCN(C(=O)CCC3(C)CC3)C2)cc1C (stereo not drawn),3.99%
4,CCc1nnc(NC(=O)C2CC(=O)N(c3ccc4c(c3)OCCO4)C2)s1 (stereo not drawn),3.02%
5,CC(=O)Nc1ccc(S(=O)(=O)NCC(=O)OCc2cc(=O)oc3ccc4ccccc4c23)cc1,3.05%
6,COc1ccc(C2=NOC(C(=O)NCc3ccco3)C2)cc1OC (stereo not drawn),-0.49%
7,COc1ccc2c(c1)c(=Cc1ccc(N(C)C)cc1)c1cc(-c3ccccc3)[n+](C)n12,-19.1%
8,CC1CCC(NS(=O)(=O)c2ccc3c(c2)CC(=O)N3)CC1 (stereo not drawn),3.97%
9,O=C(O)CCc1cccnc1,0.08%
10,Cc1cccc(N2CCN(C(=O)c3cc4c(=O)[nH]c5ccccc5c4n3C)CC2)c1C,0.68%
11,CCN(CC)CCCC(C)n1c2nc(=O)[nH]c(=O)c-2nc2cc(Cl)ccc21 (stereo not drawn),75.3% (active)
12,Oc1ccc(C2Nc3cccc4cccc(c34)N2)cc1,19.4% (active)
13,COc1ccc(CCNC(=O)CCNS(=O)(=O)c2cc(Br)cnc2N)cc1OC,3.78%
14,O=C(CNC(=O)OCc1ccccc1)Oc1cc2oc(=O)cc(-c3ccccc3)c2cc1Cl,3.87%
15,COC(=O)COc1ccc2c(=O)c(Oc3ccccc3Br)coc2c1,1.55%
16,CCOc1cc(/C=C2\SC(N3CCCC(C)C3)=NC2=O)ccc1O (stereo not drawn),-15.9%
17,CN1CCN(C(=O)C(=O)c2cn(CC(=O)N3CCCC3)c3ccccc23)CC1,0.5%
18,Oc1ccc(-c2nc3ccccc3nc2-c2ccc(O)cc2O)c(O)c1,3.04%
19,CCCCOc1ccc(NC(=O)CSCC(=O)OCC)cc1,0.69%
20,CCn1c(=O)cc(SCC(=O)NCc2ccc3c(c2)OCO3)c2ccccc21,2.55%
21,Cc1cc(=O)oc(C)c1C(=O)NCCN(C)Cc1ccccc1,-4.58%
22,N#Cc1cccc(CN2CCC(=O)N([C@H](CO)c3ccccc3)CC2)c1,2.37%
